High-throughput results from PubChem.
MEKK3 PB1 HTS: modulators (inhibitors or enhancers) of MEK5 binding to human MEKK3 PB1 domain; binding response (% of control), % at 10 µM; 290,000 compounds, 1.4% hits; bead-based flow cytometry, Alexa488-MEK5 binding to MEKK3; actives lie on both sides; 0 = blocked by unlabeled MEK5, 100 = vehicle; Q99759;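 active = binding response more than 3 SD above or below the average of its plate-row segment, actives on both sides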;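 also: Alexa488 bead fluorescence after subtracting the streptavidin-only scavenger bead signal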
UBC13 polyUb: inhibitors of human UBC13 polyubiquitin chain formation; TR-FRET; P61088; 330,000 compounds, 0.47% hits; inhibition, % at 20 µM; in the data active = inhibition above about 45%, passing the limit was not always enough
Target sequence (P61088 whole entry, looked up): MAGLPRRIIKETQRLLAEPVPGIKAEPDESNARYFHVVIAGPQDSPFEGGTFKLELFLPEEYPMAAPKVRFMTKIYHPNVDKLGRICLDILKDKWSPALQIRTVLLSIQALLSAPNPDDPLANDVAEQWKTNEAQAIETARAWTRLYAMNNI
MEKK2mut PB1 HTS: signal of MEK5 binding to mutant human MEKK2 PB1 domain; bead flow cytometry, Alexa488-MEK5 binding to MEKK2 mutant; percent response, % at 10 µM; AID 1530; 290,000 compounds, 0.35% hits; in the data active = percent response above about 24%, passing the limit was not always enough
MEKK2wt PB1 HTS: raises or lowers MEK5 binding to wildtype human MEKK2 PB1 domain; binding response (% of control), % at 10 µM; 290,000 compounds, 1.1% hits; bead flow cytometry, Alexa488-MEK5 binding to MEKK2 WT; actives lie on both sides; AID 1531; in the data active = binding response below about 67% or above about 130%
Rce1 inh: blocks yeast Ras-converting enzyme. Q03530. yeast membranes, quenched prenylated peptide cleavage fluorescence. calls only. 290,000 compounds, 0.27% hits;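 active = fall in fluorescence gain of 50% or more versus controls, with final raw signal at or below 3038400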;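 also: plate controls were neutral control wells for no effect and wells lacking membranes for full effect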
Target sequence (Q03530 whole entry, looked up): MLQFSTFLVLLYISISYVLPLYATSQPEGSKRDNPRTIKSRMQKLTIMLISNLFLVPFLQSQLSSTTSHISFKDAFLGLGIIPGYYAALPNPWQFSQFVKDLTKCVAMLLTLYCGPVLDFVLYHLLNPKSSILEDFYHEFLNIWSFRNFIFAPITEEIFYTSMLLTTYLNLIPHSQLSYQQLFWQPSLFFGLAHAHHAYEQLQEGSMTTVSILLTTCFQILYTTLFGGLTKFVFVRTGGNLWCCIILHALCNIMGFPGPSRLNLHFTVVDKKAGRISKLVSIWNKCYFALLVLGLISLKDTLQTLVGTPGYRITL
MEKK2wt confirm: raises or lowers MEK5 binding to wildtype human MEKK2, retest; shares compounds with MEKK3 PB1 HTS; bead flow cytometry, Alexa488-MEK5 binding to MEKK2 WT; actives lie on both sides; binding response (% of control), % at 10 µM; 5,900 compounds, 2.4% hits; AID 1892; in the data active = binding response below about 16% or above about 210%; inactive = in between
MEKK2mut confirm: signal of MEK5 binding to mutant human MEKK2, retest. shares compounds with MEKK3 PB1 HTS. bead flow cytometry, Alexa488-MEK5 binding to MEKK2 mutant. percent response, % at 10 µM. 5,900 compounds, 2% hits; in the data active = percent response mostly above about 71%, no sharp cut-off; inactive = mostly below about 38%;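 also: higher means compound restores mutant binding toward wildtype level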
MEKK3 confirm: MEKK3-MEK5 PB1 inhibition, single concentration confirmation. shares compounds with MEKK3 PB1 HTS. 5,900 compounds, 1.8% hits. bead flow cytometry, Alexa488-MEK5 binding to MEKK3; stronger effect = lower value. AID 1894. binding response (% of control), % at 10 µM;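 active = binding response below 72% of control, or above a set upper limit, though filed actives all read lower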;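 also: 100% = DMSO only wells and 0% = binding blocked by excess unlabeled MEK5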
The depositor's hits bear a star; [ ] = dose if it differs, or a comment. Compounds with a hit are over-represented: about 2.5% of the library has one in this group of screens.

Screening Cc1ccc2c(c1)nnn2C1CCN(CC(=O)c2ccc(Cl)cc2)CC1 returned MEKK3 PB1 HTS 129.0*, UBC13 polyUb 5.0, MEKK2mut PB1 HTS 5.0, MEKK2wt PB1 HTS 120.0, Rce1 inh inactive, MEKK2wt confirm 102.0, MEKK2mut confirm 4.0 and MEKK3 confirm 101.0.
Screening CC(=O)c1c(C)[nH]c(C(=O)Nc2ccccn2)c1C returned MEKK3 PB1 HTS 95.0, UBC13 polyUb -0.6, MEKK2mut PB1 HTS -6.0, MEKK2wt PB1 HTS 97.0 and Rce1 inh inactive.
`CC(C)[C@H](NC(N)=O)C(=O)Nc1ccc(Oc2ccccc2)cc1` gave MEKK3 PB1 HTS 42.0*[inhibitor], UBC13 polyUb 4.7, MEKK2mut PB1 HTS -18.0, MEKK2wt PB1 HTS 51.0, Rce1 inh inactive, MEKK2wt confirm 108.0, MEKK2mut confirm 5.0 and MEKK3 confirm 104.0.
For Cn1cnnc1-c1cccc(NC(=O)c2cc(F)c(F)cc2Cl)c1 the results were MEKK3 PB1 HTS 135.0*, UBC13 polyUb 16.5, MEKK2mut PB1 HTS 1.0, MEKK2wt PB1 HTS 123.0, Rce1 inh inactive, MEKK2wt confirm 97.0, MEKK2mut confirm -7.0 and MEKK3 confirm 103.0.
Screening COc1ccc(N2C(=O)C3C4c5ccccc5C(C=Nc5ccc(C)cc5C)(c5ccccc54)C3C2=O)cc1 (stereo unspecified) returned MEKK3 PB1 HTS 98.0, UBC13 polyUb -15.0, MEKK2mut PB1 HTS -3.0 and MEKK2wt PB1 HTS 90.0.
For CN(C)CCCN(C(=O)c1ccc2c(c1)OCCO2)c1nc2cc3c(cc2s1)OCO3 the results were MEKK3 PB1 HTS 96.0, UBC13 polyUb -5.4, MEKK2mut PB1 HTS -2.0, MEKK2wt PB1 HTS 103.0 and Rce1 inh inactive.
CCC1CCCCN1S(=O)(=O)c1ccc(C(=O)N(CCCN(C)C)c2nc3cc4c(cc3s2)OCO4)cc1 (stereo unspecified) was read as MEKK3 PB1 HTS 109.0, UBC13 polyUb 18.5, MEKK2mut PB1 HTS 24.0*, MEKK2wt PB1 HTS 156.0*, Rce1 inh inactive, MEKK2wt confirm 144.0, MEKK2mut confirm 31.0 and MEKK3 confirm 106.0.
Screening CCOC(=O)N/N=C(\C)c1ccc(-n2cnnn2)cc1 returned MEKK3 PB1 HTS 105.0, UBC13 polyUb -0.3, MEKK2mut PB1 HTS 5.0, MEKK2wt PB1 HTS 104.0 and Rce1 inh inactive.
Screening CC1=CC(C)(C)n2c(O)c(N=NC(N)=S)c3c(C)c(C)cc1c32 returned MEKK3 PB1 HTS 93.0, UBC13 polyUb 34.7, MEKK2mut PB1 HTS -14.0, MEKK2wt PB1 HTS 89.0 and Rce1 inh inactive.
For CCOC(=O)c1c(C)[nH]c(C)c1C(=O)CSc1nc2ccccc2n1CC the results were MEKK3 PB1 HTS 135.0*, UBC13 polyUb -7.4, MEKK2mut PB1 HTS 0.0, MEKK2wt PB1 HTS 102.0, Rce1 inh inactive, MEKK2wt confirm 102.0, MEKK2mut confirm -3.0 and MEKK3 confirm 100.0.
Cc1cccc(NC2=NC(C)(C)N=C(N)N2)c1 was read as MEKK3 PB1 HTS 110.0, UBC13 polyUb 7.6, MEKK2mut PB1 HTS -6.0, MEKK2wt PB1 HTS 99.0 and Rce1 inh inactive.
For Cc1cc2ncn(CCC(=O)NC(C)(C)C)c2cc1C the results were MEKK3 PB1 HTS 3.0*[inhibitor], UBC13 polyUb 8.3, MEKK2mut PB1 HTS -46.0, MEKK2wt PB1 HTS 4.0*[inhibitor], Rce1 inh inactive, MEKK2wt confirm 104.0, MEKK2mut confirm 4.0 and MEKK3 confirm 105.0.
Cc1nc(Cl)c(C(=O)NC(=O)NCc2ccccc2)c(C)c1Cl was read as MEKK3 PB1 HTS 142.0*, UBC13 polyUb -6.7, MEKK2mut PB1 HTS 1.0, MEKK2wt PB1 HTS 107.0, Rce1 inh inactive, MEKK2wt confirm 97.0, MEKK2mut confirm -6.0 and MEKK3 confirm 100.0.
For Cc1cc(C)cc(NC(=S)NCc2cccnc2)c1 the results were MEKK3 PB1 HTS 142.0*, UBC13 polyUb -0.2, MEKK2mut PB1 HTS 0.0, MEKK2wt PB1 HTS 109.0, Rce1 inh inactive, MEKK2wt confirm 101.0, MEKK2mut confirm 0.0 and MEKK3 confirm 99.0.
Cc1ccc(-n2nnc(-c3cccnc3)n2)cc1 was read as MEKK3 PB1 HTS 78.0*[inhibitor], UBC13 polyUb 6.0, MEKK2mut PB1 HTS -7.0, MEKK2wt PB1 HTS 85.0, Rce1 inh inactive, MEKK2wt confirm 98.0, MEKK2mut confirm 0.0 and MEKK3 confirm 101.0.
Screening CN(C)C1(CN=Cc2cc(Cl)cc([N+](=O)[O-])c2O)CCCCC1 returned MEKK3 PB1 HTS 100.0, UBC13 polyUb -47.4, MEKK2mut PB1 HTS 2.0, MEKK2wt PB1 HTS 97.0 and Rce1 inh inactive.
For N/C(Cc1ccc([N+](=O)[O-])cc1)=N\OC(=O)c1ccc(Br)cc1 the results were MEKK3 PB1 HTS 132.0*, UBC13 polyUb 5.2, MEKK2mut PB1 HTS 1.0, MEKK2wt PB1 HTS 109.0, Rce1 inh inactive, MEKK2wt confirm 106.0, MEKK2mut confirm 5.0 and MEKK3 confirm 105.0.
COc1ccc(-c2noc(-c3ccccc3C(=O)Nc3cccnc3)n2)cc1OC was read as MEKK3 PB1 HTS 105.0, UBC13 polyUb -5.1, MEKK2mut PB1 HTS 2.0, MEKK2wt PB1 HTS 103.0 and Rce1 inh inactive.
Screening OC(CN1CCCCC1)Cn1c2ccc(Cl)cc2c2cc(Cl)ccc21 (stereo unspecified) returned MEKK3 PB1 HTS 106.0, UBC13 polyUb 37.6, MEKK2mut PB1 HTS 48.0*, MEKK2wt PB1 HTS 203.0*, Rce1 inh inactive, MEKK2wt confirm 202.0, MEKK2mut confirm 63.0 and MEKK3 confirm 112.0.
For COc1ccc2[nH]c(C)c(-c3csc(N)n3)c2c1 the results were MEKK3 PB1 HTS 117.0, UBC13 polyUb -0.9, MEKK2mut PB1 HTS 27.0*, MEKK2wt PB1 HTS 118.0, Rce1 inh inactive, MEKK2wt confirm 101.0, MEKK2mut confirm 0.0 and MEKK3 confirm 101.0.
`COc1ccc(NC(=O)C(NC(=O)CC2NC(=O)NC2=O)c2ccccc2)cc1` (stereo unspecified) gave MEKK3 PB1 HTS 155.0*, UBC13 polyUb 6.5, MEKK2mut PB1 HTS 0.0, MEKK2wt PB1 HTS 106.0, Rce1 inh inactive, MEKK2wt confirm 103.0, MEKK2mut confirm 1.0 and MEKK3 confirm 100.0.
CCOC(=O)c1sc(NC(=O)c2ccc(S(=O)(=O)N3CCCCC3)cc2)nc1-c1ccccc1 was read as MEKK3 PB1 HTS 135.0*, UBC13 polyUb 17.7, MEKK2mut PB1 HTS 1.0, MEKK2wt PB1 HTS 105.0, Rce1 inh inactive, MEKK2wt confirm 99.0, MEKK2mut confirm -5.0 and MEKK3 confirm 99.0.
`CCCCOCCCNCC(=O)Nc1ccc(S(N)(=O)=O)cc1` gave MEKK3 PB1 HTS 81.0, UBC13 polyUb 3.3, MEKK2mut PB1 HTS -10.0, MEKK2wt PB1 HTS 93.0 and Rce1 inh inactive.
